# Source: PubChem
# Cav32 inh – human Cav3.2 channel inhibition, primary screen; B-score at 10 µM; 100,000 compounds, 4% hits; Cav3.2-expressing cells, Fluo-4 calcium fluorescence FDSS; active compounds read low; O95180;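 active means single-dose well whose peak fluorescence ratio is a statistical outlier from its plate by either plate-standardised score or position-corrected B-score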
# CD11b adhes inh – blocks human CD11b/CD18 adhesion to fibrinogen. inhibition, % at 10 µM. K562 CD11b/CD18 adhesion to fibrinogen, ATPlite luminescence; Mn2+ added to activate the integrin. P05107+P11215. 93,000 compounds, 0.54% hits;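 active means primary inhibition of 50% or more at 10 µM, then 40% or more on retest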
# E coli WT exp – blocks growth of wild type E. coli BW25113 | OD600 absorbance | AID 710 | growth inhibition, % at 100 µM | 98,000 compounds, 0.15% hits;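 active means growth inhibition above about 50% at one test dose, limit read from the data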;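 further: growth measured after 20 h incubation at 37 °C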
# Mac1 fbg enh – increases human CD11b/CD18 adhesion to fibrinogen; K562 CD11b/CD18 adhesion to fibrinogen, ATPlite luminescence; P05107+P11215; AID 1499; 93,000 compounds, 0.07% hits; activation, % at 10 µM;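 active means 10 µM primary screen giving 50% or more activity, confirmed by 40% or more on retest at that dose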
# Active calls of the source: *; x = not tested or not shown. Shown is part of a subset that was picked to be rich in hits.
SMILES,Cav32 inh,CD11b adhes inh,E coli WT exp,Mac1 fbg enh
Cc1ccc(N2C(=O)c3ccccc3NC2C(C)Cc2ccc3c(c2)OCO3)cc1 (centres undefined),-4.3*,x,x,x
CCCNC(=O)c1ccc2c(c1)C1C3CCC(C3)C1C(c1ccccc1)N2 (centres undefined),-5*,6,-25,-2
C=CCn1c(SCC(=O)NCc2ccc3c(c2)OCO3)nc2scc(-c3ccccc3)c2c1=O,-2.3,x,-8,x
CC1CCN(c2nc3c(c(=O)n(C)c(=O)n3C)n2CCSc2nc3ccccc3s2)CC1,-1.3,3,-2,4
C=C(C)CNC(=S)Nc1sc2c(c1C(=O)OCC)CC(C)(C)OC2,x,-4,x,-1
Oc1ccc(Cl)cc1-c1cc(C(F)(F)C(F)F)nc(-c2ccccc2)n1,-0.059,59*,-15,-7
O=C(COc1ccc(/C=N/NS(=O)(=O)c2ccccc2)cc1)Nc1ccc(F)cc1,-6*,-6,1,0
C=CCNC(=O)C1CC2Cn3c(nc4cc5ccccc5cc43)C2N1C (centres undefined),0.23,x,x,x
CCCCN(CC(=O)Nc1c(C)cccc1CC)C(=O)SCC,-3.8*,-4,8,-1
Oc1sc(C=Nc2ccc(F)cc2)c2ccccc12,-0.21,-11,-11,-3
CC1CCC(NC(=O)Cn2c3c(c(-c4ccccc4Cl)cc2=O)CCC3)CC1 (centres undefined),-5.1*,6,4,1
C[C@@H](O)C1NC(=O)[C@H](CCCCN)NC(=O)c2cc([N+](=O)[O-])cc(I)c2OCC[C@@H](C(N)=O)NC1=O (some centres undefined),-0.37,x,x,x
COc1ccc(/C=N/NC(=O)CSCC(=O)Nc2ccccc2)cc1OC,0.001,11,-1,1
O=C(CSc1nnc(CCc2ccccc2)n1-c1ccc(Cl)cc1)NCc1ccccc1,-5.9*,0,-16,0
COc1ccc(N(C(=O)Cn2nnc3ccccc32)C2(C(=O)NC3CCCC3)CCCCC2)cc1,-1.5,x,-14,x
O=C(CCn1c(=O)c2sccc2n(CC(=O)OCc2ccccc2)c1=O)NCc1ccccc1,-0.038,-3,-2,-2
CCCC(=O)OC1CC(C)N(C(=O)c2ccccc2)c2ccc(C)cc21 (centres undefined),-4.4*,x,x,x
CCOC(=O)/C(=C\c1ccc([N+](=O)[O-])o1)NC(=O)c1ccccc1,0.58,-6,0,-3
Cc1cc2n(n1)C(c1ccc(N(C)C)cc1)Nc1ccccc1-2 (centres undefined),-7.2*,-3,5,8
CC(NC(=S)NCCc1ccccc1)C(c1cccs1)N1CCN(Cc2ccccc2)CC1 (centres undefined),-4.6*,x,x,x
COc1ccc(C2/C=C\CN(C(=O)c3ccccc3)[C@H](Cc3ccccc3)C(=O)N2Cc2ccc(F)cc2)cc1 (some centres undefined),-2.3,x,x,x
Cc1cccc(-c2noc(CCCOc3ccc(Cl)cc3Cl)n2)c1,-3.7,99*,-4,-9
O=C(CCC1COc2ccccc2O1)NCC1COc2ccccc2O1 (centres undefined),-9.6*,x,0,x
COc1ccccc1C(=O)Nc1ncc2c(n1)CC(c1ccco1)CC2=O (centres undefined),-0.16,-2,-2,-2
Cc1ccccc1OCCSc1nnc(-c2cccnc2)n1N,x,10,x,3
SMILES,Cav32 inh,CD11b adhes inh,E coli WT exp,Mac1 fbg enh
CC(C)(C)C(=O)NCCCc1nc2ccccc2n1CCCOc1ccc(Cl)cc1,-6.7*,x,-4,x
CC(C)(C)C(=O)c1no[n+]([O-])c1/C(=N/O)C(C)(C)C,-7.9*,14,-1,-6
O=C(CN1C2CCCC1CC(NC(=O)c1ccccc1)C2)Nc1nccs1 (centres undefined),0.96,x,x,x
N=c1c2c(-c3ccccc3)c(-c3ccccc3)n(Cc3ccco3)c2ncn1Cc1ccccc1,-12*,37,7,2
Cc1cc(C)c2c(n1)nn1c(N3CCN(Cc4ccccc4)CC3)cc(C)nc21,x,-8,x,1
C/C(CCc1ccc2c(c1)OCO2)=N\N=C(/N)SC1CC(=O)N(c2ccc(Cl)cc2)C1=O (centres undefined),-4.1*,13,1,1
Oc1c(Cl)cc(Cl)cc1/C=N/c1nccs1,-9.3*,25,32,-3
Cc1cc(C)cc(SCc2noc(C(=O)NCCN(C)C)c2C(=O)NCCN(C)C)c1,0.52,x,x,x
Cc1oc(-c2ccccc2)nc1Cn1cccc1C1=NC(c2ccccc2)CO1 (centres undefined),-5.6*,x,-22,x
Cc1nn(Cc2c(Cl)cccc2Cl)c(C)c1NC(=O)c1cnn2c(C(F)F)cc(-c3ccccc3)nc12,0.75,-6,-11,116*
CC(C)(C)NC(=O)COc1ccc(CNCc2cccs2)cc1,0.46,-11,6,5
C[C@@H](C(=O)Nc1ccc2ccccc2c1)[C@@H]1C[C@@]1(C)[C@@H](NC(=O)c1ccccc1)c1ccccc1,-3.9*,x,x,x
O=C1c2ccccc2S(=O)(=O)c2cc(C(=O)N3CCN(c4ccc(Cl)cn4)CC3)ccc21,-0.93,x,x,x
CN(CC(=O)Nc1ccc(C#N)cc1)Cc1ccc(Cl)c(Cl)c1,-6.6*,x,-1,x
OC(COc1ccc(OCc2ccccc2)cc1)CN1CCCCC1 (centres undefined),0.2,-35,7,10
CC(C)OC(=O)CSc1nnc(CNc2cccc(Cl)c2)n1C,0.62,x,x,x
Cc1cc(NC(c2ccc(Cl)cc2)c2ccc3cccnc3c2O)no1 (centres undefined),-4.1*,0,29,1
O=C(NCCCN1CCN(c2cccc(Cl)c2)CC1)C1(S(=O)(=O)c2ccc(Cl)cc2)CC1,-6.9*,-3,0,0
COC(=O)C[C@H]1c2ccccc2S(=O)(=O)N1Cc1ccc(OC)cc1,-0.54,x,x,x
O=S(Cc1cc(Oc2ccccc2)nc(-c2ccccc2)n1)c1ccccc1 (centres undefined),-6.6*,x,-19,x
CC(C)Cn1c(C(C)C)nc([N+](=O)[O-])c1Sc1ccc(Cl)cn1,-5.8*,x,x,x
CC(C)(C)NC(=O)CN(C(=O)Cn1nnc(-c2ccccc2F)n1)c1cccc2c1CCCC2,-3.1*,x,-5,x
Cc1onc(-c2ccccc2)c1C(=O)Nc1sc2c(c1C#N)CCC(C)C2 (centres undefined),-1,x,-11,x
CCOC(=O)N=S(=O)(Oc1ccc([N+](=O)[O-])cc1)c1ccccc1 (centres undefined),0.2,-6,0,0
CC(NC(=O)CC12CC3CC(CC(C3)C1)C2)C(=O)O (centres undefined),-3.5*,-17,-11,-4
SMILES,Cav32 inh,CD11b adhes inh,E coli WT exp,Mac1 fbg enh
CCO[C@H]1OC(C(=O)N2CCN(Cc3ccc4c(c3)OCO4)CC2)=C[C@@H](C2CC2)[C@@H]1CCCO,1,x,x,x
Cc1cc(/C=C(/C#N)c2nc3ccccc3[nH]2)c(C)n1-c1cccc([N+](=O)[O-])c1,-11*,-25,-19,52
Cc1ccc(C(=O)C(OC(=O)CN2C(=O)c3ccccc3C2=O)c2ccccc2)cc1C (centres undefined),-5.1*,x,-9,x
Cc1oc(-c2cccc(Cl)c2)nc1CN1CCCC(C(=O)NCc2ccco2)C1 (centres undefined),-1.5,x,10,x
CCn1cc(SCC(=O)NCc2ccc3c(c2)OCO3)c2ccccc21,-3.9*,0,4,1
Cc1cc(C(=O)OCc2nnc(-c3ccccc3)o2)c(C)n1-c1ccccc1,-3,93,-15,-10
Cc1cc2nc3n(c2cc1C)CC1CC(C(=O)NCc2ccco2)N(C)C31 (centres undefined),-0.054,x,x,x
